Results from PubChem BioAssay (NCATS).
Results filed as inconclusive are left out. Values without a mark were called inactive. The source made the active and inactive calls. Calls come from the whole dose curve; as a rule, active = well fitted inhibition curve with a large enough effect; inconclusive = small, poorly fitted or top-dose-only effect; inactive = flat fitted curve, though single readings scatter.
Potency is the fitted concentration of half-maximal effect.

These molecules were tested on Zika virus NS2B-NS3 protease (assay: Primary screen GU AMC qHTS for Zika virus inhibitors (AID 1347154; note: nearly all actives have a fitted effect of over 70% in size;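 for activity change, negative = inhibition: 0% = no-inhibitor control and -100% = no-enzyme control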)). Conditions: Zika NS2B-NS3 unlinked protease, AMC fluorogenic substrate; series mostly up to 54.1 µM; activity change, negative = inhibition: at the top concentration.
In short: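 Unlinked Zika NS2B hydrophilic domain/NS3 protease domain noncovalent complex (25 nM final) in 10 mM Tris-HCl pH 8.0, 0.01% Tween 20, with AMC peptide substrate. Fluorescence (ex 340, em 450 nm) change over 15 min, room temperature; percent inhibition fitted to 4-parameter Hill equation.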
CN(C)NC(=O)CCC(=O)O was tested, and the “activity change, negative = inhibition” value was 2.15%. For O=[N+]([O-])c1ccc([As](=O)(O)O)cc1, the “activity change, negative = inhibition” value was -3.68%. In the case of C[C@]12CC[C@H]3[C@@H](CCC4=CC(=O)CC[C@@]43C)[C@H]1CC[C@H]2O, the “activity change, negative = inhibition” value is reported as 1.08%. With Nc1ccc(Cl)cc1 the “activity change, negative = inhibition” value was -3.17% [at 104 µM]. For CCCCCCCCCC(CC)c1ccc(S(=O)(=O)O)cc1 (stereo not given), the Potency was 11.7 µM (active). Oc1ccc2c3c1O[C@H]1c4[nH]c5c(c4C[C@@]4(O)[C@@H](C2)N(CC2CC2)CC[C@]314)C[C@@]1(O)[C@H]2Cc3ccc(O)c4c3[C@@]1(CCN2CC1CC1)[C@H]5O4 was tested, and the Potency was “inactive”. With CN1CCN(c2ccc([N+](=O)[O-])c3no[n+]([O-])c23)CC1 the “activity change, negative = inhibition” value was 1.16%. CN[C@@H](C)[C@H](O)c1ccccc1 was tested, and the “activity change, negative = inhibition” value was -0.32%. With CO/C=C(/C(=O)OC)c1ccccc1Oc1cc(Oc2ccccc2C#N)ncn1 the “activity change, negative = inhibition” value was 1.19% [at 104 µM]. O=c1cccc2n1CC1CNC[C@H]2C1 was tested, and the Potency was “inactive”. In the case of O=C(Oc1ccc([N+](=O)[O-])cc1)N1CCN(Cc2cccc(Oc3ccccc3)c2)CC1, the “activity change, negative = inhibition” value is reported as -7.81%. In the case of C#C[C@]1(O)C=C[C@@H]2[C@@H]3CCC4=CC(=O)CC[C@@H]4[C@H]3CC[C@@]21CC, the “activity change, negative = inhibition” value is reported as 10.9%. In the case of Nc1ccc([N+](=O)[O-])cc1, the “activity change, negative = inhibition” value is reported as -3.84% [at 104 µM]. Cc1c(C(=O)c2cccc3ccccc23)c2cccc3c2n1[C@H](CN1CCOCC1)CO3 was tested, and the Potency was “inactive”. In the case of CC1(N2CCC(n3c([C@@H]4CCCNC4)nc4ccccc43)CC2)CCCCCCC1, the “activity change, negative = inhibition” value is reported as 4.16%. O=[N+]([O-])/N=C1\NCCN1Cc1ccc(Cl)nc1 was tested, and the “activity change, negative = inhibition” value was -6.44%. For CC(C)(O)C(=O)Nc1ccc([N+](=O)[O-])c(C(F)(F)F)c1, the “activity change, negative = inhibition” value was 6.95%. In the case of COC[C@H]1OC(=O)c2coc3c2[C@@]1(C)C1=C(C3=O)[C@@H]2CC[C@H](O)[C@@]2(C)C[C@@H]1OC(C)=O, the “activity change, negative = inhibition” value is reported as -1.69%. For CC(O)CN1CCN(CC(=O)[O-])CCN(CC(=O)[O-])CCN(CC(=O)[O-])CC1.[Gd+3] (stereo not given), the “activity change, negative = inhibition” value was -1.53%. For O=C(Oc1ccc([N+](=O)[O-])cc1)N1CCC(C(O)(c2ccc3c(c2)OCO3)c2ccc3c(c2)OCO3)CC1, the “activity change, negative = inhibition” value was -2.57%. For CSCC[C@@H](NC(=O)[C@@H](Cc1ccccc1)NC(=O)CNC(=O)CNC(=O)[C@@H](N)Cc1ccc(O)cc1)C(=O)O, the “activity change, negative = inhibition” value was 16.1%. For O=C(NCC1CCOCC1)c1cnc(Nc2ccc(Cl)cc2Cl)nc1C(F)(F)F, the “activity change, negative = inhibition” value was 16.5%. C[C@]12CCC(=O)C(O)=C1CC[C@@H]1[C@H]3CCC(=O)[C@@]3(C)CC[C@@H]12 was tested, and the “activity change, negative = inhibition” value was -7.44%. With N=c1c2c(-c3ccccc3)c(-c3ccccc3)n(Cc3ccccc3)c2ncn1C1CCC(O)CC1 (stereo not given) the “activity change, negative = inhibition” value was 5.9%. CC(C)[C@]12O[C@H]1[C@@H]1O[C@]13[C@]1(O[C@H]1C[C@H]1C4=C(CC[C@@]13C)C(=O)OC4)[C@@H]2O was tested, and the “activity change, negative = inhibition” value was -3.52%. In the case of c1ccc2c(CN3CCNCC3)cccc2c1, the “activity change, negative = inhibition” value is reported as 4.48%. For COCC1(CO)C(=O)C2CCN1CC2 (stereo not given), the “activity change, negative = inhibition” value was 7.13%. For CCCCOC(=O)c1ccccc1C(=O)OCc1ccccc1, the “activity change, negative = inhibition” value was -8.12% [at 104 µM]. With O=S(=O)(O)C(F)(F)C(F)(F)C(F)(F)C(F)(F)C(F)(F)C(F)(F)C(F)(F)C(F)(F)F the Potency was 11.2 µM (active). With COc1ccc(C(c2ccc(OC)cc2)C(Cl)(Cl)Cl)cc1 the “activity change, negative = inhibition” value was -8.26% [at 104 µM]. O=C1CCC[C@@H]2[C@H]3CCCN4CCC[C@@H](CN12)[C@@H]34 was tested, and the “activity change, negative = inhibition” value was 1.98%. COC(C)(C)CCCC(C)C/C=C/C(C)=C/C(=O)OC(C)C (stereo not given) was tested, and the “activity change, negative = inhibition” value was -0.976%. With COc1ccc2c(c1)[C@]13CCCCC1C(C2)N(C)CC3 (stereo not given in full) the “activity change, negative = inhibition” value was 2.49%. In the case of CC1=C(C(=O)O)N2C(=O)[C@@H](N)[C@H]2SC1, the “activity change, negative = inhibition” value is reported as -9.12% [at 25.8 µM]. For COc1nn(CSP(=S)(OC)OC)c(=O)s1, the “activity change, negative = inhibition” value was 2.6% [at 104 µM].
